Source: PubChem BioAssay (EPA / NIEHS)
The source made the active and inactive calls. How the source made its calls: active means hit-call score of the fitted dose curve at least 0.9, where 1 is the maximum; inactive means score below 0.9.

Columns and labels:
[1] = read-out: TIMP metallopeptidase inhibitor 1 (TIMP1), TIMP1 (gene 7076); assay: BSK_hDFCGF_TIMP1: BioMAP Diversity Plus: hDFCGF Assay for TIMP metallopeptidase inhibitor 1 (TIMP1) Biomarker Activity (AID 2283062); details: primary human foreskin fibroblasts; actives raise or lower the signal
In short: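 Fibroblasts from human foreskin are treated with test chemical and harvested at 24 h. TIMP-1 is quantified by ELISA, and gain or loss of signal is scored against DMSO.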

[2] = read-out: Monokine induced gamma interferon (MIG), CXCL9 (gene 4283); assay: BSK_hDFCGF_MIG: BioMAP Diversity Plus: hDFCGF Assay for Monokine induced gamma interferon (MIG) Biomarker Activity (AID 2283063); details: primary human foreskin fibroblasts; actives raise or lower the signal
In short: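 MIG signal, determined by ELISA, reflects 24 h chemical exposure of human skin primary fibroblasts. DMSO serves as negative control and baseline.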

[3] = read-out: Matrix Metallopeptidase 1 (MMP1), MMP1 (gene 4312); assay: BSK_hDFCGF_MMP1: BioMAP Diversity Plus: hDFCGF Assay for Matrix Metallopeptidase 1 (MMP1) Biomarker Activity (AID 2283064); details: primary human foreskin fibroblasts; actives raise or lower the signal
In short: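 hDFCGF primary fibroblasts (human foreskin); chemical added; 24 h; MMP1 by ELISA; bidirectional fit vs DMSO.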

[4] = read-out: Vascular cell adhesion molecule 1 (VCAM1), VCAM1 (gene 7412); assay: BSK_hDFCGF_VCAM1: BioMAP Diversity Plus: hDFCGF Assay for Vascular cell adhesion molecule 1 (VCAM1) Biomarker Activity (AID 2283065); details: primary human foreskin fibroblasts; actives raise or lower the signal;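 on AC50: VCAM-1 protein level quantified by ELISA after 24 h chemical exposure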
In short: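 Cells are dosed, cultured for 24 h, then VCAM-1 is quantified by ELISA; signal increases and decreases are both fitted relative to DMSO.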

[5] = read-out: Plasminogen activator inhibitor-1 (PAI1), SERPINE1 (gene 5054); assay: BSK_hDFCGF_PAI1: BioMAP Diversity Plus: hDFCGF Assay for Plasminogen activator inhibitor-1 (PAI1) Biomarker Activity (AID 2283066); details: primary human foreskin fibroblasts; actives raise or lower the signal
In short: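 Human foreskin fibroblast primary cells, 24 h chemical exposure; PAI-1 measured by ELISA. Bidirectional fitting relative to DMSO; parallel cultures stained with SRB for total protein to flag overt cytotoxicity.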

[6] = read-out: Intercellular Adhesion Molecule 1 (ICAM1), ICAM1 (gene 3383); assay: BSK_KF3CT_ICAM1: BioMAP Diversity Plus: KF3CT Assay for Intercellular Adhesion Molecule 1 (ICAM1) Biomarker Activity (AID 2283067); details: primary human keratinocytes with fibroblasts; actives raise or lower the signal
In short: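 Dose the keratinocyte/fibroblast co-culture, wait 24 h, measure ICAM-1 by ELISA, then fit increases or decreases against DMSO. Cytotoxicity is checked in parallel cultures by SRB total-protein staining.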

[7] = read-out: Interferon-gamma inducible Protein 10 (IP10), CXCL10 (gene 3627); assay: BSK_KF3CT_IP10: BioMAP Diversity Plus: KF3CT Assay for Interferon-gamma inducible Protein 10 (IP10) Biomarker Activity (AID 2283068); details: primary human keratinocytes with fibroblasts; actives raise or lower the signal
In short: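 Human keratinocyte plus foreskin fibroblast primary co-culture exposed to test chemical for 24 h; IP-10 measured by ELISA. Concentration-response fitted bidirectionally against DMSO control as baseline.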

[8] = BSK_KF3CT_SRB: Viability Assessment in the BioMAP Diversity Plus: KF3CT Assay (AID 2283069); details: primary human keratinocytes with fibroblasts;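 further: fitted for both signal gain and loss against DMSO baseline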
In short: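 Keratinocytes co-cultured with foreskin fibroblasts (human primary); chemical added, 24 h; fix 10% TCA, stain 0.1% SRB, A560. Bidirectional fit vs DMSO.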

[9] = read-out: Interleukin-1 alpha (IL1a), IL1A (gene 3552); assay: BSK_KF3CT_IL1a: BioMAP Diversity Plus: KF3CT Assay for Interleukin-1 alpha (IL1a) Biomarker Activity (AID 2283070); details: primary human keratinocytes with fibroblasts; actives raise or lower the signal
In short: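 Chemicals were dosed onto co-cultured human keratinocytes and foreskin fibroblasts, IL-1a was quantified by ELISA at 24 h, and activity was fitted in both directions relative to DMSO controls.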

[10] = read-out: Transforming growth factor beta 1 (TGFb1), TGFB1 (gene 7040); assay: BSK_KF3CT_TGFb1: BioMAP Diversity Plus: KF3CT Assay for Transforming growth factor beta 1 (TGFb1) Biomarker Activity (AID 2283072); details: primary human keratinocytes with fibroblasts; actives raise or lower the signal
In short: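 Human keratinocyte/foreskin fibroblast co-culture; TGF-b1 measured by ELISA 24 h after dosing, fitted bidirectionally versus DMSO. Cytotoxicity checked in parallel cultures by total protein (SRB staining, 560 nm).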

[11] = read-out: C-C motif chemokine 2 (Homo sapiens) (UniProt P13500); assay: BSK_KF3CT_MCP1: BioMAP Diversity Plus: KF3CT Assay for Monocyte Chemoattractant Protein 1 (MCP1/CCL2) Biomarker Activity (AID 2283073); details: primary human keratinocytes with fibroblasts; actives raise or lower the signal
In short: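 Keratinocytes and foreskin fibroblasts were co-cultured, dosed with chemical, and sampled 24 h later. MCP-1 was quantified by ELISA, and the endpoint was analyzed with bidirectional fitting using DMSO as negative control.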

[12] = read-out: Matrix Metallopeptidase 9 (MMP9), MMP9 (gene 4318); assay: BSK_KF3CT_MMP9: BioMAP Diversity Plus: KF3CT Assay for Matrix Metallopeptidase 9 (MMP9) Biomarker Activity (AID 2283074); details: primary human keratinocytes with fibroblasts; actives raise or lower the signal;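 on AC50: MMP9 protein level quantified by ELISA in the co-culture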
In short: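 Human keratinocyte/foreskin fibroblast co-culture; compound added; 24 h; MMP-9 by ELISA; bidirectional fit vs DMSO baseline.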

[13] = read-out: urokinase plasminogen activator (uPA), PLAU (gene 5328); assay: BSK_KF3CT_uPA: BioMAP Diversity Plus: KF3CT Assay for urokinase plasminogen activator (uPA) Biomarker Activity (AID 2283075); details: primary human keratinocytes with fibroblasts; actives raise or lower the signal
In short: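 ELISA readout of uPA, analyzed for signal gain or loss relative to DMSO, from a human primary keratinocyte–foreskin fibroblast co-culture measured 24 h after chemical treatment.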

CD40, CD40 (gene 958) = assay: BSK_LPS_CD40: BioMAP Diversity Plus: LPS Assay for CD40 Biomarker Activity (AID 2283076); details: primary human HUVEC with PBMC; actives raise or lower the signal
In short: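 CD40 signal, measured by ELISA, is fitted in both directions relative to DMSO vehicle. The system is an LPS-driven human vascular primary co-culture of endothelial cells and PBMC, sampled 24 h after compound addition.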

[14] = read-out: E-selectin (Homo sapiens) (UniProt P16581); assay: BSK_LPS_Eselectin: BioMAP Diversity Plus: LPS Assay for Eselectin Biomarker Activity (AID 2283077); details: primary human HUVEC with PBMC; actives raise or lower the signal
In short: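 Signal of E-selectin, detected by ELISA, served as the endpoint; cells were umbilical vein endothelium with PBMC, read 24 h after treatment. DMSO defined baseline, and both increases and decreases were fitted.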

[15] = read-out: Interleukin-8 (IL8), CXCL8 (gene 3576); assay: BSK_LPS_IL8: BioMAP Diversity Plus: LPS Assay for Interleukin-8 (IL8) Biomarker Activity (AID 2283078); details: primary human HUVEC with PBMC; actives raise or lower the signal
In short: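 Endothelial cells and PBMC from human donors are co-cultured, treated with chemicals and LPS, then assayed for IL-8 by ELISA after 24 h. Parallel SRB staining (0.1% SRB after 10% TCA fixation, 560 nm) flags cytotoxicity.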

[16] = read-out: Interleukin-1 alpha (IL1a), IL1A (gene 3552); assay: BSK_LPS_IL1a: BioMAP Diversity Plus: LPS Assay for Interleukin-1 alpha (IL1a) Biomarker Activity (AID 2283080); details: primary human HUVEC with PBMC; actives raise or lower the signal
In short: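 Measured: IL-1 alpha via ELISA at 24 h in LPS-activated human umbilical vein endothelium–PBMC co-culture. Baseline: DMSO, bidirectional fitting.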

[17] = read-out: Monocyte Chemoattractant Protein-1 (MCP1), CCL2 (gene 6347); assay: BSK_LPS_MCP1: BioMAP Diversity Plus: LPS Assay for Monocyte Chemoattractant Protein-1 (MCP1) Biomarker Activity (AID 2283081); details: primary human HUVEC with PBMC; actives raise or lower the signal
In short: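 LPS-stimulated HUVEC/PBMC co-culture; chemical, 24 h; MCP-1 by ELISA; bidirectional fit vs DMSO; cytotoxicity via SRB (0.1% stain, 10% TCA fix, 560 nm) in parallel wells.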

[18] = BSK_LPS_SRB: Viability Assessment in the BioMAP Diversity Plus: LPS Assay (AID 2283079); details: primary human HUVEC with PBMC;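 further: total protein by sulforhodamine B absorbance as a cytotoxicity measure; measured one day after compound addition; fitted in both directions against DMSO so loss or gain of signal counts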
In short: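 Overt cytotoxicity was gauged by sulforhodamine B total-protein staining in a primary human vascular endothelial and mononuclear cell co-culture 24 h post-dosing. Activity was fitted in both directions relative to DMSO.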

Measured: AC50

Chain of E-selectin (Homo sapiens) (P16581 whole entry, looked up): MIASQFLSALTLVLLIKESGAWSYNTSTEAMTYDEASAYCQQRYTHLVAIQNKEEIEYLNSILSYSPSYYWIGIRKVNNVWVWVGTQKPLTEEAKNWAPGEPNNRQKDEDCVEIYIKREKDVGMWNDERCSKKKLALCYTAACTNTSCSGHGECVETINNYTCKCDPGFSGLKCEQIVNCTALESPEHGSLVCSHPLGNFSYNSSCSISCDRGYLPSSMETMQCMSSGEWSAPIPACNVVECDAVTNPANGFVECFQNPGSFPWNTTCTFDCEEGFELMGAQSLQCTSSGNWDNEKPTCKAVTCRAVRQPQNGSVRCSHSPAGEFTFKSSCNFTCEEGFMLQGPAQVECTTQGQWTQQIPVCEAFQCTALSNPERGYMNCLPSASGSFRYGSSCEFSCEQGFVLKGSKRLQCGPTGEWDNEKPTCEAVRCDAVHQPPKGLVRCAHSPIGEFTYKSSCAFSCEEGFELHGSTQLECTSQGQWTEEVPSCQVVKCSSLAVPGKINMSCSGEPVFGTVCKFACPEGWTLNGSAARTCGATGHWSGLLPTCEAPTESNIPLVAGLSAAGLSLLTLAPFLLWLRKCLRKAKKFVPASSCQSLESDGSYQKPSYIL

O=C(O)CCCCC(=O)O
inactive: [1] | [2] | [3] | [4] | [5] | [6] | [7] | [8] | [9] | [10] | [11] | [12] | [13] | CD40, CD40 (gene 958) | [14] | [15] | [16] | [17]

CCCCCCC(=O)OCC
inactive: [1] | [2] | [3] | [4] | [5] | [6] | [7] | [8] | [9] | [10] | [12] | [13] | CD40, CD40 (gene 958) | [14] | [15] | [16] | [17]

Nc1nc(N)c2nc(CNc3ccc(C(=O)N[C@@H](CCC(=O)O)C(=O)O)cc3)cnc2n1
inactive: [1] | [2] | [3] | [4] | [5] | [6] | [7] | [8] | [9] | [10] | [12] | [13] | CD40, CD40 (gene 958) | [14] | [15] | [16] | [17]

C=CCOC(=O)c1ccccc1C(=O)OCC=C
inactive: [1] | [2] | [3] | [4] | [5] | [6] | [7] | [8] | [9] | [10] | [12] | CD40, CD40 (gene 958) | [14] | [15] | [16] | [17]

O=c1c(O)c(-c2ccc(O)c(O)c2)oc2cc(O)cc(O)c12
inactive: [1] | [3] | [4] | [5] | [14] | [16] | [17]
active: [2] 7.18 µM | [7] 17.6 µM | [8] 14.2 µM | [9] 7.22 µM | [10] 20 µM | [12] 20 µM | [13] 12.7 µM | CD40, CD40 (gene 958) 28.5 µM | [15] 20 µM | [18] 32.8 µM

Cc1ccc(C)c(C)c1
inactive: [1] | [2] | [3] | [4] | [5] | [6] | [7] | [8] | [9] | [10] | [12] | [13] | CD40, CD40 (gene 958) | [14] | [15] | [18] | [16] | [17]

O=c1[nH]cc(F)c(=O)[nH]1
active: CD40, CD40 (gene 958) 20.4 µM
inactive: [1] | [2] | [3] | [4] | [5] | [6] | [7] | [8] | [9] | [10] | [12] | [14] | [15] | [16] | [17]

CCOc1ccc2c(c1)C(C)=CC(C)(C)N2
active: [2] 16.4 µM | [4] 3.97 µM
inactive: [1] | [3] | [5] | [6] | [7] | [8] | [9] | [10] | [12] | CD40, CD40 (gene 958) | [14] | [15] | [16] | [17]

Oc1ccc2ccccc2c1N=Nc1ccccc1
inactive: [1] | [2] | [3] | [4] | [6] | [7] | [8] | [9] | [11] | CD40, CD40 (gene 958) | [14] | [15] | [18] | [16] | [17]
active: [5] 0.855 µM | [10] 6.33 µM | [12] 3.97 µM

NCCO
inactive: [1] | [2] | [3] | [4] | [5] | [6] | [7] | [8] | [9] | [10] | [12] | [13] | CD40, CD40 (gene 958) | [14] | [15] | [18] | [16] | [17]

COc1ccc2c(c1)c(CC(=O)O)c(C)n2C(=O)c1ccc(Cl)cc1
inactive: [1] | [2] | [3] | [4] | [5] | [6] | [7] | [8] | [9] | [10] | [12] | CD40, CD40 (gene 958) | [14] | [15] | [16] | [17]

CCCCCC(=O)O
inactive: [1] | [2] | [3] | [4] | [5] | [6] | [7] | [8] | [9] | [10] | [12] | [13] | CD40, CD40 (gene 958) | [14] | [15] | [16] | [17]

c1cc(-c2ccncc2)ccn1
inactive: [1] | [2] | [3] | [4] | [5] | [6] | [7] | [8] | [9] | [10] | [12] | [13] | CD40, CD40 (gene 958) | [14] | [15] | [16] | [17]

NCC1(Cc2noc(=O)[nH]2)CCCCC1
inactive: [1] | [2] | [3] | [4] | [5] | [6] | [7] | [8] | [9] | [10] | [12] | CD40, CD40 (gene 958) | [14] | [15] | [18] | [16] | [17]

CCCCCCCCCCC
inactive: [1] | [2] | [3] | [4] | [5] | [6] | [7] | [8] | [9] | [10] | [12] | [13] | CD40, CD40 (gene 958) | [14] | [15] | [18] | [16] | [17]
